In PubChem BioAssay AID434970 (Sanford-Burnham Center for Chemical Genomics, 2010) one finds activation factor and activity change, negative = activation data, which are given here for 42 molecules.

Screen size: about 11,000 compounds; about 310 (2.8%) were called active. Rule as the data show it: active = activity change below about -85%; inactive = the rest. Shown is part of a subset that was picked to be rich in actives. Starred links: 1 amine or outer side, 2 acyl side, 3 side chain; linkers in the order of their positions; H or OH if unused. Positions of bridges follow the written chain, without caps; N, C: chain ends. Non-standard residues stand in square brackets, D forms with d. Residues, ends and D or L forms follow the SMILES beside them. ξ: configuration not given here. hSer(Ph(2-I,4-NO2,6-CO)) = O=C([C@H](CCOc1c(I)cc([N+](=O)[O-])cc1C(=O)[*:3])N[*:1])[*:2]; ξD = NC(CC(=O)O)C(=O)O

The test has as its system intestinal alkaline phosphatase [Mus musculus]. Description: mouse intestinal phosphatase enzyme activation – biochemical, luminescence, single concentration, confirmation (AID 434970). The settings on record: purified mouse IAP, CDP-Star luminescence, 30 min, at 10 µM; activation factor: measured here: IAP activation factor, stronger effect = higher value; activity change, negative = activation: stronger effect = lower value.
Regarding `Cc1cc(N2CCN(C)CC2)nc2ccc(NC(=O)c3ccc4c(c3)OCO4)cc12`, the activation factor worked out at 1.03 and the activity change, negative = activation is -2.9% (inactive).

Consider `Cc1onc(-c2ccccc2)c1CNC(=O)Nc1ccc(C(F)(F)F)cc1`, for which the activation factor worked out at 1.99 and the activity change, negative = activation was -99.1% (active).

Consider `Cc1c(C(=O)Nc2ccc(Cl)cc2)c2ccccn2c1C(=O)c1ccccc1`, for which the activation factor came out at 1.02 and the activity change, negative = activation was -1.8% (inactive).

For the molecule `CN(C)CCCNC(=O)C[C@H]1C[C@H](C(=O)N2CCCCC2)[C@@]2(CCc3ccccc3)c3[nH]c4cc(CCC(=O)N(C)C)ccc4c3CCN2C1=O`, the activation factor amounted to 1.1 and the activity change, negative = activation is -10.1% (inactive).

As to `Cc1ccc(C)c(CN2CCC(CNC(=O)Nc3ccc(C)c(F)c3)CC2)c1`, the activation factor turned out to be 2.16 and the activity change, negative = activation was -116% (active).

On to `COc1cccc(CN(CC(=O)NC2CCCC2)C(=O)Cn2nnc(-c3cccs3)n2)c1`, for which the activation factor worked out at 1.07 and the activity change, negative = activation is -7.3% (inactive).

Take `Cc1cc(NC(=O)Cn2c(=O)c3c(ncn3CC(C)C)n(Cc3ccccc3)c2=O)no1`: the activation factor was determined as 1.09 and the activity change, negative = activation was -9.3% (inactive).

On to `Cc1cccc(NC(=O)Nc2ccc3c(c2)CCC3)c1`, for which the activation factor came out at 1.41 and the activity change, negative = activation was -41.4% (inactive).

On to `CN(c1cccc(NC(=O)Nc2ccc(Cl)cc2)c1)S(C)(=O)=O`, for which the activation factor was found to be 1.91 and the activity change, negative = activation is -91.2% (inactive).

As to `CC[C@H](C)[C@@H](C(=O)NCCCCCCCCCCC(=O)N1CCN(C(=O)OC(C)(C)C)CC1)n1cc(CCCCCNC(=O)OC(C)(C)C)nn1`, the activation factor was found to be 1.52 and the activity change, negative = activation was -51.8% (inactive).

Turning to `O=C(Nc1ccccc1)Nc1csc2ccccc12`, the activation factor amounted to 2.08 and the activity change, negative = activation is -108% (active).

On to `COc1cc(-c2nnc3n2N=C(c2ccccc2)CS3)cc(OC)c1OC`, for which the activation factor amounted to 0.996 and the activity change, negative = activation is 0.4% (inactive).

In the case of `C[C@@H]1NC(=O)c2cc([N+](=O)[O-])cc(I)c2OCC[C@@H](C(=O)NC(CC(=O)O)C(N)=O)NC(=O)[C@H](CC(N)=O)NC1=O` (some centres undefined) (AN[hSer(Ph(2-I,4-NO2,6-CO))][ξD]-NH2; lactam N-3), the activation factor came out at 1.15 and the activity change, negative = activation was -14.8% (inactive).

Consider `COc1cccc(-c2nn(-c3ccccc3)cc2C(=O)NCC(=O)O)c1`, for which the activation factor worked out at 1.08 and the activity change, negative = activation was -8.2% (inactive).

Consider `O=C(CCCOc1ccccc1)Nc1nnc(C2CCCO2)s1` (centres undefined), for which the activation factor amounted to 1.01 and the activity change, negative = activation was -1.15% (inactive).

Consider `O=C(Nc1ccccc1)Nc1cc(Cl)cc(Cl)c1`, for which the activation factor is 3.41 and the activity change, negative = activation is -241% (active).

For the molecule `Cc1ccccc1C1C(C#N)=C2N=C(N)c3c(sc4c3CCCCC4)N2C2=C1C(=O)CCC2` (centres undefined), the activation factor stood at 0.831 and the activity change, negative = activation was 16.9% (inactive).

With `FC(F)Oc1ccc(NC(=S)NCc2ccccc2)cc1Cl`, the activation factor is 1.34 and the activity change, negative = activation is -34.3% (inactive).

Consider `COc1ccc(C(=O)O)cc1S(=O)(=O)Nc1cccc(C)c1`, for which the activation factor was 0.988 and the activity change, negative = activation is 1.25% (inactive).

Consider `CCOC(=O)c1ccc(NC(=O)Nc2ccc(F)cc2)cc1`, for which the activation factor was 1.67 and the activity change, negative = activation is -66.6% (inactive).

With `CC(C)(C)c1nc(NC(=O)Nc2ccccc2)sc1Br`, the activation factor came to 2.12 and the activity change, negative = activation is -112% (active).

On to `CCc1cc(Cn2nc(-c3ccccc3)cc2C(=O)NCc2ccccc2OC)on1`, for which the activation factor turned out to be 1.99 and the activity change, negative = activation was -99.1% (active).

For `Cc1nn(C(C)C)c(C)c1CN1CCC(C(=O)Nc2cccc(-c3cccc(F)c3)c2)CC1`, the activation factor stood at 4.89 and the activity change, negative = activation was -389% (active).

As to `CC(=O)Nc1ccc(-n2cnnn2)cc1`, the activation factor is 1.04 and the activity change, negative = activation is -3.5% (inactive).

In the case of `COc1ccc(C2/C=C\CC(NS(=O)(=O)c3ccc(C)cc3)CC(=O)N2Cc2ccccc2F)cc1` (centres undefined), the activation factor was 1.18 and the activity change, negative = activation is -17.7% (inactive).

As for `COC(=O)c1cccc(NC(=O)Nc2ccc(Cl)c(Cl)c2)c1`, the activation factor worked out at 1.89 and the activity change, negative = activation is -88.6% (inactive).

In the case of `CC(C)(C)c1ccc(OCC(=O)NCc2ccco2)c(Br)c1`, the activation factor came out at 0.869 and the activity change, negative = activation is 13.1% (inactive).

For `O=C(Nc1cccc(C(F)(F)F)c1)NC1CCN(S(=O)(=O)c2ccc(F)cc2)CC1`, the activation factor was found to be 1.81 and the activity change, negative = activation is -81.5% (inactive).

With `COc1ccc(N=NC2=C(O)CC(C)(C)CC2=O)c(OC)c1`, the activation factor was determined as 0.743 and the activity change, negative = activation is 25.7% (inactive).

As to `CCN(CC)c1ccc(NC(=O)c2cccc(OC)c2)c(C)c1`, the activation factor came to 0.97 and the activity change, negative = activation is 3.05% (inactive).

As to `Cc1ccc(NC(=O)N/C=C/c2ccccc2)cc1`, the activation factor came to 1.56 and the activity change, negative = activation is -55.5% (inactive).

For `CCOC(=O)C1=CNS(=O)(=O)NC1c1cccc(O)c1` (centres undefined), the activation factor was 1.05 and the activity change, negative = activation was -5.15% (inactive).

Take `Brc1ccc(-c2cnc(-c3cccs3)o2)cc1`: the activation factor was determined as 0.944 and the activity change, negative = activation was 5.65% (inactive).

For the molecule `COc1ccc(C(=O)NCC(C)C)c(OC)c1`, the activation factor came to 0.893 and the activity change, negative = activation is 10.7% (inactive).

Take `COc1ccc(N2CCN(c3nc(NCCO)nc(N4CCOCC4)n3)CC2)cc1`: the activation factor worked out at 0.927 and the activity change, negative = activation is 7.25% (inactive).

In the case of `CC(NC(=S)NCc1ccc(F)cc1)C12CC3CC(CC(C3)C1)C2` (centres undefined), the activation factor turned out to be 4.19 and the activity change, negative = activation is -319% (active).

On to `COc1cccc(NC(=O)NC2CCCCCCC2)c1`, for which the activation factor amounted to 2.67 and the activity change, negative = activation was -167% (active).

With `O=C(CSc1ncccn1)NCc1ccccc1`, the activation factor stood at 1.02 and the activity change, negative = activation was -2% (inactive).

As for `C=CCNC(=O)/C(=C/c1ccco1)NC(=O)c1ccc(Br)o1`, the activation factor worked out at 0.906 and the activity change, negative = activation was 9.4% (inactive).

As to `C#CCOCCOCCOCCNc1nc(N2CCN(C(=O)CCCCCCCCCCNC(=O)Cn3cc(CCCCCN)nn3)CC2)nc(N2CCN(C(=O)CCCCCCCCCCNC(=O)[C@H](CO)n3cc(CCCSC)nn3)CC2)n1`, the activation factor was found to be 2.53 and the activity change, negative = activation was -153% (active).

For `CCOc1ccc(NC(=O)Nc2cc(C)ccc2OC)cc1`, the activation factor worked out at 1.16 and the activity change, negative = activation was -15.9% (inactive).

As to `C#CCOCCOCCOCCNc1nc(N2CCN(C(=O)CCCCCCCCCCNC(=O)[C@H](CO)n3cc(CCCSC)nn3)CC2)nc(N2CCN(C(=O)CCCCCCCCCCNC(=O)[C@H](CCCN=C(N)N)n3cc(C[C@@H](C)CC)nn3)CC2)n1`, the activation factor came to 5.98 and the activity change, negative = activation was -498% (active).
